# This excerpt belongs to a sample that is enriched for the strongest signals.
# B1: EUL D1A second (Oryza sativa) (protein)
# chain: GAATACTIGGVPVHTVRVFSAAGEDYCLTVRNGTACLAPKNPRDDYQHWIKDMRHSNKIRDEEGYPAFALVNKVTGEAIKHSTGQGHPVKLVPYNPEYQDESVLWTESKDVGKGFRCIRMVNNIYLNFDAFHGDKDHGGIHDGTEIVLWKWCEGDNQRWKILPWILEQKLISEEDLNSAVDHHHHHH
# How the values were obtained:
# Test in all cases: glycan array binding signal (z-score within array); higher = stronger binding
# Details in all cases: glycan notation: IUPAC condensed, linker removed
# [1] = target: Gal(b1-4)GlcNAc(b1-3)Gal(b1-4)GlcNAc(b1-3)Gal(b1-4)GlcNAc(b1-3)Gal(b1-4)GlcNAc(b1-3)Gal(b1-4)GlcNAc(b1-3)Gal(b1-4)GlcNAc(b1-2)Man(a1-3)[Gal(b1-4)GlcNAc(b1-3)Gal(b1-4)GlcNAc(b1-3)Gal(b1-4)GlcNAc(b1-3)Gal(b1-4)GlcNAc(b1-3)Gal(b1-4)GlcNAc(b1-3)Gal(b1-4)GlcNAc(b1-2)Man(a1-6)]Man(b1-4)GlcNAc(b1-4)GlcNAc
# Summary of the method: (§1)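 Glycan array data came from 3228 arrays in the Consortium for Functional Glycomics database, and only arrays with an available protein sequence were kept. Glycan names were put into IUPAC-condensed notation, and columns mapping to the same glycan were averaged. The binding signal is a within-array Z-score, averaged across arrays of one protein sequence run at different concentrations or buffers and across linkers. A negative Z-score can be read as non-binding.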
# [2] = target: Gal(b1-4)GlcNAc(b1-6)Gal(b1-4)GlcNAc
# Summary of the method: as §1
# [3] = target: Gal(b1-4)GlcNAc(b1-6)[Gal(b1-4)GlcNAc(b1-3)]GalNAc
# Summary of the method: as §1
# Gal3S(b1-4)GlcNAc = target: Gal3S(b1-4)GlcNAc
# Summary of the method: as §1
# [4] = target: Gal3S(b1-4)[Fuc(a1-3)]Glc6S
# Summary of the method: as §1
# [5] = target: Gal3S(b1-4)[Fuc(a1-3)]GlcNAc
# Summary of the method: as §1
# Gal6S(b1-4)GlcNAc6S = target: Gal6S(b1-4)GlcNAc6S
# Summary of the method: as §1
# GalNAc(a1-3)GalNAc = target: GalNAc(a1-3)GalNAc
# Summary of the method: as §1
# [6] = target: GalNAc(b1-3)Gal(a1-4)Gal(b1-4)GlcNAc(b1-3)Gal(b1-4)Glc
# Summary of the method: as §1
# [7] = target: GalNAc(b1-3)Gal(a1-6)Gal(b1-4)Glc
# Summary of the method: as §1
# GalNAc3S(b1-4)GlcNAc3S = target: GalNAc3S(b1-4)GlcNAc3S
# Summary of the method: as §1
# Glc(a1-4)Glc = target: Glc(a1-4)Glc
# Summary of the method: as §1
# [8] = target: GlcNAc(a1-4)Gal(b1-4)GlcNAc(b1-3)Gal(b1-4)[Fuc(a1-3)]GlcNAc(b1-3)Gal(b1-4)[Fuc(a1-3)]GlcNAc
# Summary of the method: as §1
# [9] = target: GlcNAc(b1-3)Gal(b1-4)GlcNAc(b1-3)Gal(b1-4)GlcNAc(b1-2)Man(a1-3)[GlcNAc(b1-3)Gal(b1-4)GlcNAc(b1-3)Gal(b1-4)GlcNAc(b1-2)Man(a1-6)]Man(b1-4)GlcNAc(b1-4)GlcNAc
# Summary of the method: as §1
# [10] = target: GlcNAc(b1-3)Gal(b1-4)GlcNAc(b1-3)Gal(b1-4)GlcNAc(b1-3)Gal(b1-4)GlcNAc(b1-2)Man(a1-3)[GlcNAc(b1-3)Gal(b1-4)GlcNAc(b1-3)Gal(b1-4)GlcNAc(b1-3)Gal(b1-4)GlcNAc(b1-2)Man(a1-6)]Man(b1-4)GlcNAc(b1-4)GlcNAc
# Summary of the method: as §1
# [11] = target: GlcNAc(b1-4)[GlcNAc(b1-6)]GalNAc
# Summary of the method: as §1
# Kdn(a2-6)Gal(b1-4)GlcNAc = target: Kdn(a2-6)Gal(b1-4)GlcNAc
# Summary of the method: as §1
# [12] = target: Man(a1-2)Man(a1-3)[Man(a1-2)Man(a1-6)]Man(a1-6)[Man(a1-2)Man(a1-2)Man(a1-3)]Man
# Summary of the method: as §1
# [13] = target: Man(a1-2)Man(a1-3)[Man(a1-2)Man(a1-6)]Man(a1-6)[Man(a1-2)Man(a1-2)Man(a1-3)]Man(b1-4)GlcNAc(b1-4)GlcNAc
# Summary of the method: as §1
# [14] = target: Man(a1-2)Man(a1-6)[Man(a1-3)]Man(a1-6)[Man(a1-2)Man(a1-2)Man(a1-3)]Man
# Summary of the method: as §1
# [15] = target: Neu5Ac(a2-3)Gal(b1-3)GlcNAc(b1-2)Man
# Summary of the method: as §1
# [16] = target: Neu5Ac(a2-3)Gal(b1-3)GlcNAc(b1-6)GalNAc
# Summary of the method: as §1
# [17] = target: Neu5Ac(a2-3)Gal(b1-3)[Fuc(a1-4)]GlcNAc
# Summary of the method: as §1
# [18] = target: Neu5Ac(a2-3)Gal(b1-3)[GlcNAc(b1-6)]GalNAc
# Summary of the method: as §1
# [19] = target: Neu5Ac(a2-3)Gal(b1-3)[Neu5Ac(a2-6)]GlcNAc(b1-3)[Fuc(a1-3)[Gal(b1-4)]GlcNAc(b1-6)]Gal(b1-4)Glc
# Summary of the method: as §1
# [20] = target: Neu5Ac(a2-3)Gal(b1-4)GlcNAc(b1-3)Gal(b1-4)GlcNAc(b1-3)Gal(b1-4)GlcNAc(b1-2)Man(a1-3)[Neu5Ac(a2-3)Gal(b1-4)GlcNAc(b1-3)Gal(b1-4)GlcNAc(b1-3)Gal(b1-4)GlcNAc(b1-2)Man(a1-6)]GalNAc
# Summary of the method: as §1
# [21] = target: Neu5Ac(a2-3)Gal(b1-4)[Fuc(a1-3)]GlcNAc(b1-3)Gal(b1-4)[Fuc(a1-3)]GlcNAc(b1-3)Gal(b1-4)[Fuc(a1-3)]GlcNAc
# Summary of the method: as §1
# [22] = target: Neu5Ac(a2-3)Gal(b1-4)[Fuc(a1-3)]GlcNAc(b1-3)GalNAc
# Summary of the method: as §1
# Neu5Ac(a2-6)Gal(b1-4)Glc = target: Neu5Ac(a2-6)Gal(b1-4)Glc
# Summary of the method: as §1
# [23] = target: Neu5Ac(a2-6)Gal(b1-4)GlcNAc(b1-2)Man(a1-3)[Man(a1-6)]Man(b1-4)GlcNAc(b1-4)GlcNAc
# Summary of the method: as §1
binder,measurement,setting,value
B1,glycan array binding signal (z-score),[1],0.069
same,glycan array binding signal (z-score),[2],-0.144
same,glycan array binding signal (z-score),[3],-0.385
same,glycan array binding signal (z-score),Gal3S(b1-4)GlcNAc,0.255
same,glycan array binding signal (z-score),[4],2.74
same,glycan array binding signal (z-score),[5],2.4
same,glycan array binding signal (z-score),Gal6S(b1-4)GlcNAc6S,0.99
same,glycan array binding signal (z-score),GalNAc(a1-3)GalNAc,-0.302
same,glycan array binding signal (z-score),[6],-0.809
same,glycan array binding signal (z-score),[7],-0.495
same,glycan array binding signal (z-score),GalNAc3S(b1-4)GlcNAc3S,-0.9
same,glycan array binding signal (z-score),Glc(a1-4)Glc,0.317
same,glycan array binding signal (z-score),[8],2.44
same,glycan array binding signal (z-score),[9],0.61
same,glycan array binding signal (z-score),[10],0.539
same,glycan array binding signal (z-score),[11],-0.443
same,glycan array binding signal (z-score),Kdn(a2-6)Gal(b1-4)GlcNAc,-1.38
same,glycan array binding signal (z-score),[12],-0.985
same,glycan array binding signal (z-score),[13],1.93
same,glycan array binding signal (z-score),[14],0.706
same,glycan array binding signal (z-score),[15],3.06
same,glycan array binding signal (z-score),[16],-0.587
same,glycan array binding signal (z-score),[17],0.596
same,glycan array binding signal (z-score),[18],0.412
same,glycan array binding signal (z-score),[19],1.26
same,glycan array binding signal (z-score),[20],3.53
same,glycan array binding signal (z-score),[21],-0.112
same,glycan array binding signal (z-score),[22],2.61
same,glycan array binding signal (z-score),Neu5Ac(a2-6)Gal(b1-4)Glc,0.113
same,glycan array binding signal (z-score),[23],0.117

# Reference: the supplement of paper PMC8728848
